# In PubChem BioAssay (Tox21):
# Unmarked numbers belong to inactive results. Records with an inconclusive call do not appear. Calls of active or inactive are those of the source. Unless noted, calls come from the whole dose curve; as a rule, active = well fitted curve in the direction sought with a large enough effect in the repeat runs; inconclusive = weak or mixed curves; inactive = no such curve, though single readings can be large; an effect the other way counts as inactive or inconclusive.
# What was measured:
# [1] = qHTS assay to identify small molecule antagonists of the estrogen related receptor (ERR) signaling pathway from Tox21 library (AID 1224848); note: nearly all actives have a fitted effect of over 50% in size; note: potency is the fitted concentration of half-maximal effect
# Method in brief: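 ERR cell line, 2,000 cells/well. 6 h settle, then compound (DMSO) added; 18 h at 37 C; ONE-Glo luminescence after 30 min RT.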
# [2] = qHTS assay to identify small molecule agonists of the estrogen related receptor (ERR) signaling pathway from Tox21 library (AID 1224849; calls by dose curve; note: nearly all actives have a fitted effect of over 15% in size); conditions: ERR reporter cell line, ONE-Glo luciferase, 18 h; at 92.4 µM (top of the series) unless noted
# Method in brief: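 Quantitative HTS in agonist format: NTP ERR cell line, compounds transferred in DMSO after 6 h plating, 18 h incubation at 37 C, ONE-Glo luminescence endpoint.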
# [3] = qHTS RealTime-Glo MT Cell Viability Assay in HepG2 cells - 24 hour (AID 1224867); note: nearly all actives have a fitted effect of over 50% in size; note: potency is the fitted concentration of half-maximal effect
# Method in brief: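 HepG2 cells (600/well) were dispensed with RealTime-Glo reagents, incubated 5 h at 37 °C, then treated with compounds in DMSO for up to 40 h. Nonlytic NanoLuc luminescence reflecting viable cells was read at each stated time point.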
# [4] = qHTS RealTime-Glo MT Cell Viability Assay in HEK293 cells - 32 hour (AID 1224868); note: nearly all actives have a fitted effect of over 50% in size; note: potency is the fitted concentration of half-maximal effect; for activity change, negative = cytotoxic: top concentration of the series differs between compounds
# Method in brief: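 HEK293 cells seeded with NanoLuc/prosubstrate reagent, rested 5 h at 37 C, then dosed and kept at 37 C up to 40 h. Nonlytic real-time luminescence from viable cells read at 0, 8, 16, 24, 32 and 40 h.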
# [5] = A CellTox Green Cytotoxicity Assay to monitor cytotoxicity in HEK293 cells - 0 hour (AID 1224869); note: nearly all actives have a fitted effect of over 50% in size; note: potency is the fitted concentration of half-maximal effect
# Method in brief: (§1)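 Dead-cell fluorescence measured kinetically: asymmetric cyanine dye, HEK293, 600 cells/well, 5 h settle, 23 nL cpd/DMSO, 37 C, reads 0–40 h every 8 h.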
# [6] = qHTS RealTime-Glo MT Cell Viability Assay in HepG2 cells - 40 hour (AID 1224870); note: nearly all actives have a fitted effect of over 50% in size; note: potency is the fitted concentration of half-maximal effect
# Method in brief: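 Real-time viability: cells seeded at 600 per well together with NanoLuc and cell-permeant prosubstrate, compounds added after 5 h incubation. Luminescence tracked at 0, 8, 16, 24, 32 and 40 h of exposure.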
# [7] = qHTS assay to identify small molecule agonists of H2AX - cell viability counter screen (AID 1224847; calls by dose curve; note: nearly all actives have a fitted effect of over 30% in size; note: potency is the fitted concentration of half-maximal effect;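 for activity change, negative = cytotoxicity: wild-type CHO-K1 cells; top concentration of the series differs between compounds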)
# Method in brief: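 Cells plated first: CHO-K1, 1000 per well in 10% FBS medium, incubated overnight at 37C. Then 15-point compound titration added (final DMSO 0.76%) for 3 hr. Finally CellTiter-Glo added and luminescence read.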
# [8] = A CellTox Green Cytotoxicity Assay to monitor cytotoxicity in HEK293 cells - 40 hour (AID 1224871); note: nearly all actives have a fitted effect of over 45% in size; note: potency is the fitted concentration of half-maximal effect
# Method in brief: as §1
# % is set by controls: 0 for no effect and ±100 for the full control effect.
compound,measurement,setting,value
Cc1cc2c(C(C)C)c(O)c(O)c(C=O)c2c(O)c1-c1c(C)cc2c(C(C)C)c(O)c(O)c(C=O)c2c1O,Potency,[1],7.5 µM (active)
same,"activity change, positive = activation",[2],-47.3% [at 42.5 µM]
same,Potency,[3],21.3 µM (active)
same,Potency,[4],12 µM (active)
same,Potency,[5],inactive
same,Potency,[6],26.8 µM (active)
CCCCCCC(C)Nc1ccc(Nc2ccccc2)cc1 (stereo not given),Potency,[5],inactive
Cc1ccc(-n2[nH]c(C)c(N=Nc3cccc(-c4cccc(C(=O)O)c4)c3O)c2=O)cc1C,Potency,[7],inactive
same,Potency,[4],23.9 µM (active)
same,Potency,[5],inactive
same,Potency,[8],inactive
Nc1cc(Cl)c([N+](=O)[O-])cc1O,Potency,[1],inactive
same,"activity change, positive = activation",[2],-13.4%
same,Potency,[3],inactive
same,Potency,[5],inactive
same,Potency,[6],inactive
same,Potency,[8],inactive
N#CSCSc1nc2ccccc2s1,Potency,[3],38.9 µM (active)
same,Potency,[4],19.5 µM (active)
same,Potency,[5],inactive
same,Potency,[6],24.5 µM (active)
same,Potency,[8],11 µM (active)
O=C(NO)c1ccccc1,Potency,[1],23.2 µM (active)
same,"activity change, positive = activation",[2],-48.5%
same,Potency,[3],inactive
same,Potency,[5],inactive
same,Potency,[6],inactive
NC1(c2ccc(-c3nc4ccn5c(=O)[nH]nc5c4cc3-c3ccccc3)cc2)CCC1,Potency,[1],3.35 µM (active)
same,"activity change, positive = activation",[2],-52.3% [at 42.5 µM]
same,Potency,[3],23.9 µM (active)
same,Potency,[5],inactive
same,Potency,[8],26.8 µM (active)
Clc1ccccc1CN1CCc2sccc2C1,Potency,[3],inactive
same,Potency,[5],inactive
same,Potency,[6],inactive
same,Potency,[8],inactive
C=CC(=O)OCC(O)COc1ccccc1 (stereo not given),Potency,[4],inactive
same,Potency,[5],inactive
same,Potency,[6],inactive
O=C(Oc1ccccc1)c1cccc(C(=O)Oc2ccccc2)c1,Potency,[3],inactive
same,Potency,[5],inactive
same,Potency,[6],inactive
same,Potency,[8],inactive
S=C(SSSSSSC(=S)N1CCCCC1)N1CCCCC1,"activity change, negative = cytotoxicity",[7],-11.5% [at 31.6 µM]
same,cytotoxicity,[5],-0.227% [at 15.8 µM]
same,"activity change, negative = cytotoxic",[6],-10.6% [at 15.8 µM]
same,Potency,[8],0.241 µM (active)
CN(Cc1cc(Br)cc(Br)c1N)C1CCCCC1,Potency,[1],inactive
same,"activity change, positive = activation",[2],-11.1% [at 42.5 µM]
same,Potency,[3],inactive
same,Potency,[5],inactive
same,Potency,[6],inactive
COc1cc(C=C2CCC/C(=C\c3ccc(O)c(OC)c3)C2=O)ccc1O,Potency,[1],8.41 µM (active)
same,"activity change, positive = activation",[2],-63.1% [at 42.5 µM]
same,Potency,[5],inactive
same,Potency,[6],23.9 µM (active)
Cc1cccc(C)c1NC(=O)CN1CCN(CCCC(c2ccc(F)cc2)c2ccc(F)cc2)CC1,Potency,[3],23.9 µM (active)
same,Potency,[4],9.52 µM (active)
same,Potency,[5],inactive
same,Potency,[8],21.3 µM (active)
COC(=O)[C@]1(C)CCC[C@@]2(C)[C@H]1CC=C1C=C(C(C)C)CC[C@@H]12,"activity change, positive = activation",[2],-22.1%
same,Potency,[3],inactive
same,Potency,[4],inactive
same,Potency,[5],24.5 µM (active)
same,Potency,[6],inactive
same,Potency,[8],38.9 µM (active)
CCN=C1C=CC(=C(c2ccc(N(CC)CC)cc2)c2ccc(N(CC)CC)cc2)c2ccccc21,Potency,[7],35.5 µM (active)
same,Potency,[3],17.3 µM (active)
same,Potency,[5],inactive
same,Potency,[6],19.4 µM (active)
same,Potency,[8],12.2 µM (active)
CNC(=O)c1cc(Oc2ccc(NC(=O)Nc3ccc(Cl)c(C(F)(F)F)c3)cc2)ccn1,Potency,[1],8.41 µM (active)
same,"activity change, positive = activation",[2],-59.1% [at 42.5 µM]
same,Potency,[4],3.01 µM (active)
same,Potency,[5],inactive
COC(=O)NCCC[Si](OC)(OC)OC,Potency,[1],inactive
same,"activity change, positive = activation",[2],-7.77%
same,Potency,[3],inactive
same,Potency,[4],inactive
same,Potency,[5],inactive
same,Potency,[6],inactive
same,Potency,[8],inactive
C=CC(=O)OCCOCC(CC)(COCCOC(=O)C=C)COCCOC(=O)C=C,Potency,[1],25.3 µM (active)
same,"activity change, positive = activation",[2],-76.5%
same,Potency,[3],25.6 µM (active)
same,Potency,[4],16.1 µM (active)
same,Potency,[5],inactive
same,Potency,[6],32.2 µM (active)
same,Potency,[8],14.4 µM (active)
C[n+]1c2cc(N)ccc2cc2ccc(N)cc21 (tested in a mixture with another compound),Potency,[4],5.35 µM (active)
same,Potency,[5],23.9 µM (active)
same,Potency,[8],23.9 µM (active)
Brc1ccccc1-c1ccccc1,Potency,[1],inactive
same,Potency,[3],inactive
same,Potency,[4],inactive
same,Potency,[5],inactive
same,Potency,[6],inactive
CC(NCCC(c1ccccc1)c1ccccc1)c1ccccc1 (stereo not given),Potency,[3],21.3 µM (active)
same,Potency,[5],inactive
same,Potency,[6],21.3 µM (active)
same,Potency,[8],21.3 µM (active)
CN(C)c1ccc(N=Nc2ccccc2C(=O)O)cc1,Potency,[4],inactive
same,Potency,[5],inactive
c1cc2c3c(c1)ccc1cccc(c13)C2,Potency,[1],70.1 µM (active)
same,"activity change, positive = activation",[2],-42.3%
same,Potency,[3],inactive
same,Potency,[5],inactive
same,Potency,[6],inactive
same,Potency,[8],50 µM (active)
Clc1ccc(C(Cn2ccnc2)OCc2ccsc2Cl)c(Cl)c1 (stereo not given),Potency,[1],18.8 µM (active)
same,"activity change, positive = activation",[2],-53.5% [at 42.5 µM]
same,Potency,[4],19 µM (active)
same,Potency,[5],inactive
CC(O)C#CC(C)O (stereo not given),Potency,[5],inactive
same,Potency,[8],54.4 µM (active)
